This note sets out measurements from PubChem BioAssay (Tox21).

For assay [1], the target named is Aryl hydrocarbon receptor (Homo sapiens) (UniProt P35869). As to the kind of experiment: qHTS assay to identify small molecule that activate the aryl hydrocarbon receptor (AhR) signaling pathway (AID 743085). Further: nearly all actives have a fitted effect of over 15% in size.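 On activation: HG2L7.5c1 human HepG2 liver cells with stably integrated DRE-driven firefly reporter; series mostly up to about 70 µM.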 In outline: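 AhR agonist activity is inferred from enhanced light output of a DRE-controlled firefly luciferase reporter in HepG2 cells, measured with ONE-Glo following 24 h treatment at 37C.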
Sequence of Aryl hydrocarbon receptor (Homo sapiens) (P35869 whole entry, looked up): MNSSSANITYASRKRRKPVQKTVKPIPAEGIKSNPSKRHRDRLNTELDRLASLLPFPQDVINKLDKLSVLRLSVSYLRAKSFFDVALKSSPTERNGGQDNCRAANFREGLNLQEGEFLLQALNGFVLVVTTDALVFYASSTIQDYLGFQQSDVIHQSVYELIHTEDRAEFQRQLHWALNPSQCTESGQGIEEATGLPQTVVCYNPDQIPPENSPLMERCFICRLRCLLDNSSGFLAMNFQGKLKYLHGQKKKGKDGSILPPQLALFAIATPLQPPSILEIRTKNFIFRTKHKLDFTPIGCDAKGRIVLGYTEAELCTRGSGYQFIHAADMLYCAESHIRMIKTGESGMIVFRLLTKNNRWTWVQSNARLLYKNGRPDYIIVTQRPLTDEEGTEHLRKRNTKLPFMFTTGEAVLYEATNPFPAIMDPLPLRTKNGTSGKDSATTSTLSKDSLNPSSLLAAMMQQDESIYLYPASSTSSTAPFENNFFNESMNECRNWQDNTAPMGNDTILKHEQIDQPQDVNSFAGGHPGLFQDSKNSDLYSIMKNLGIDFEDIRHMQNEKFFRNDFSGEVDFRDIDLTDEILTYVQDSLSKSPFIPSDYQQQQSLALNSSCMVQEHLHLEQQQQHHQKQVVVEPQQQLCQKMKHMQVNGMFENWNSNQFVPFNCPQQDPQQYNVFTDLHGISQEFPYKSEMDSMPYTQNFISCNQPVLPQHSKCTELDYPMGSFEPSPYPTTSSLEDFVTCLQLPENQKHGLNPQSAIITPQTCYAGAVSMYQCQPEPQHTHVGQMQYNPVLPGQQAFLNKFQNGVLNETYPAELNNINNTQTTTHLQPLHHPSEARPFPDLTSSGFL

Assay [2] in a line: qHTS assay to identify small molecule that activate the aryl hydrocarbon receptor (AhR) signaling pathway - cell viability counter screen (AID 743086). Further: nearly all actives have a fitted effect of over 45% in size. In outline:
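HepG2-AhR-luc (HG2L7.5c1) cells, 4000/well, treated 24 h at 37 C with compound; viability measured as CellTiter-Fluor fluorescence after 30 min in the same wells as the luciferase read.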

The nature of assay [3]: qHTS assay to identify small molecule antagonists of the peroxisome proliferator-activated receptor gamma (PPARg) signaling pathway - cell viability counter screen (AID 743194). Further: nearly all actives have a fitted effect of over 55% in size. The conditions noted are these: Potency: co-treated with 50 nM rosiglitazone unless noted. In outline:
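Cytotoxicity counter screen in PPARg-bla HEK293H cells, same wells as reporter assay. Compounds plus 50 nM rosiglitazone (final) for 17 h at 37 C, then viability read by CellTiter-Glo luminescence.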

A short description of assay [4]: qHTS assay for small molecule agonists of the antioxidant response element (ARE) signaling pathway (AID 743202; active means well fitted activation curve with a large enough effect in the signal ratio in the repeat runs, not every such curve was filed as active; the % refers to the signal ratio). In a few lines: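 ARE-bla HepG2 cells (beta-lactamase reporter under the antioxidant response element), plated 5 hours, then exposed to compounds 16 hours at 37 C. LiveBLAzer B/G FRET substrate added for 2 hours at room temperature; fluorescence intensity read.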

Assay [5] is described as follows: qHTS assay for small molecule agonists of the antioxidant response element (ARE) signaling pathway - cell viability counter screen (AID 743203; calls by dose curve; further: nearly all actives have a fitted effect of over 55% in size). In a few lines: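 HepG2 cells carrying ARE-driven beta-lactamase; 2,000 cells/well; 5 hrs plating; compound pinned from DMSO; 16 hrs 37C/5% CO2; CellTiter-Glo added; 30 min RT; luminescence.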
Assay [6] in a line: qHTS assay for small molecule activators of the heat shock response signaling pathway - cell viability counter screen (AID 743209). Further: nearly all actives have a fitted effect of over 50% in size. In a few lines: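 Luminescence from CellTiter-Glo, added after the beta-lactamase FRET read, gave the viability signal. Cells were HSE-bla HeLa treated with DMSO-dissolved compounds for 5 h at 37 C following overnight plating.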
The nature of assay [7]: qHTS assay to identify small molecule agonists of the peroxisome proliferator-activated receptor delta (PPARd) signaling pathway - cell viability counter screen (AID 743211). Further: nearly all actives have a fitted effect of over 55% in size. In a few lines: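 qHTS cell viability: PPARd-bla HEK293H; 17 h cpd, 37C; CellTiter-Glo, luminescence at 30 min RT.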
Assay [8] can be described thus: qHTS assay for small molecule activators of the heat shock response signaling pathway (AID 743210; active means well fitted activation curve with a large enough effect in the signal ratio in the repeat runs, with a control signal flat, not every such curve was filed as active; the % refers to the signal ratio; on activation: series mostly up to about 63 µM). In outline: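 HSE-bla HeLa cells (beta-lactamase reporter under heat shock response elements), plated overnight, then exposed to compounds 5 h at 37 C; LiveBLAzer B/G FRET substrate added, 2.5 h at room temperature, fluorescence intensity read.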
Assay [9] deals with Peroxisome proliferator-activated receptor gamma (Homo sapiens) (UniProt P37231). Put plainly: qHTS assay to identify small molecule agonists of the peroxisome proliferator-activated receptor gamma (PPARg) signaling pathway (AID 743094; active means well fitted activation curve with a large enough effect in the signal ratio in the repeat runs, not every such curve was filed as active; the % refers to the signal ratio). In outline: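 Beta-lactamase FRET fluorescence was the read-out after a 1 h room-temperature substrate step, following 17 h compound treatment at 37C of HEK293H cells expressing a UAS-driven bla reporter responsive to PPARg.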
Sequence of Peroxisome proliferator-activated receptor gamma (Homo sapiens) (P37231 whole entry, looked up): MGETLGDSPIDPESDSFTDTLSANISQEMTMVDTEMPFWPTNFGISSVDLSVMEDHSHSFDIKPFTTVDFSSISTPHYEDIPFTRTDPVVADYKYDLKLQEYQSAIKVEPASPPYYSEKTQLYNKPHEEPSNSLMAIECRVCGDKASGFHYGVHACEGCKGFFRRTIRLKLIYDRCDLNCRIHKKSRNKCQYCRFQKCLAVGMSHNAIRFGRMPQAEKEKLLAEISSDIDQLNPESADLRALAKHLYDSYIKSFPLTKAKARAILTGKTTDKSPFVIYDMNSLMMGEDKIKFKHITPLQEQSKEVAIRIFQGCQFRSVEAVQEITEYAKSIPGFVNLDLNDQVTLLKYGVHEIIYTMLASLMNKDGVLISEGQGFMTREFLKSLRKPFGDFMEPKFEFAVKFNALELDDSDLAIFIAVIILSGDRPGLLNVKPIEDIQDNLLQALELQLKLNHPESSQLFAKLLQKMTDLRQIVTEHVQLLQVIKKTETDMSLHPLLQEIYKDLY

Assay [10] shares this target. Put plainly: qHTS assay to identify small molecule antagonists of the peroxisome proliferator-activated receptor gamma (PPARg) signaling pathway (AID 743191; calls by dose curve; further: nearly all actives have a fitted effect of over 30% in size). In a few lines:
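GeneBLAzer PPARg UAS-bla HEK293H cells, 5 h post-plating, exposed to compounds 17 h at 37C. LiveBLAzer B/G FRET substrate added for 1 h at room temperature; beta-lactamase reporter read by fluorescence intensity.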

Values joined by “and” are separate entries in the source; they are usually repeats but may differ in a detail not shown here. Equal values may be shown once. Records with an inconclusive call do not appear. Active and inactive are the calls of the source. Unless noted, the call rests on the fitted dose curve; in most records, active means well fitted curve in the direction sought with a large enough effect in the repeat runs; inconclusive means weak or mixed curves; inactive means no such curve, though single readings can be large; an effect the other way counts as inactive or inconclusive.
Potency means the concentration at half of the fitted maximal effect.

For the compound `O=C/C(Cl)=C(/Cl)C(=O)O`, the Potency entry in assay [1], in [2], in assay [3], in assay [5] and in assay [7] was “inactive” in each case. The Potency in [4] is 38.5 µM (active) and 27.3 µM (active); in assay [6], 38.9 µM (active).
Take `N#CSCSC#N`: the Potency result in assay [1] and in [2] was “inactive” in each case. Besides, the Potency was 27.3 µM (active) in assay [3]; 55.7 µM (active) and 48.1 µM (active) in assay [5]; 19.9 µM (active) and 12.2 µM (active) in assay [6]; 50.1 µM (active) and 43.2 µM (active) in assay [7].
`C[C@]12Cc3nonc3C[C@@H]1CC[C@@H]1[C@@H]2CC[C@@]2(C)[C@H]1CC[C@]2(C)O`: the Potency entry in [1], in assay [2], in assay [3], in assay [5], in [6] and in [8] was “inactive” each time. Moreover, the Potency in [4] was 8.41 µM (active).
With `CC1CCC(C(C)C)C(OC(=O)c2ccccc2N)C1` (stereo not drawn), the Potency entry in assay [1], in [2], in [9] and in [5] was “inactive” each time. Moreover, in assay [7], the Potency is 24.2 µM (active).
Regarding `CC[C@H]1C[C@@H]2C[C@H]3c4[nH]c5ccc(OC)cc5c4CCN(C2)[C@@H]13`, the values for the Potency in [1], in assay [8] and in assay [7] were 8.49 µM (active), 45.9 µM (active) and 60.1 µM (active), respectively. Besides, the Potency result in assay [2], in assay [3], in assay [4], in [5] and in assay [6] was “inactive” each time.
Turning to `Cc1cc(C(C)(C)c2cc(C)c(O)c(C)c2)cc(C)c1O`, the Potency result in [1] and in assay [8] was “inactive” throughout. Moreover, the Potency in assay [2] is 52.7 µM (active); in assay [10], 29.9 µM (active); in [7], 47.4 µM (active).
With `Cc1cc(C)c(C2=C(OC(=O)CC(C)(C)C)C3(CCCC3)OC2=O)c(C)c1`, the Potency entry in [1], in assay [2], in assay [3], in assay [5], in assay [6] and in [8] was “inactive” each time. The Potency entry in assay [7] is “inactive”.
In the case of `CCC(C)(C)C(=O)OC1=C(c2ccc(Cl)cc2Cl)C(=O)OC12CCCCC2`, the Potency entry in assay [1], in assay [2] and in assay [7] was “inactive” each time. Further, the Potency was 1.74 µM (active) in [9], 30.6 µM (active) in [5] and 54.9 µM (active) in [6].
`O=[N+]([O-])c1cc(C(F)(F)F)c(Cl)c([N+](=O)[O-])c1Cl`: the Potency result in assay [1] is “inactive”. Moreover, the Potency in assay [2] is 54.5 µM (active); in [3] it was 2.45 µM (active); in assay [5], 1.72 µM (active); in [6], 2.19 µM (active); in [7] it was 11 µM (active).
Consider `CCCCOCN(C(=O)CCl)c1c(CC)cccc1CC`, for which the Potency entry in assay [1], in [2], in assay [3] and in assay [6] was “inactive” each time. The Potency in [5] was 48.6 µM (active).
As for `FC(Cl)(Cl)Cl`, the Potency entry in assay [1], in assay [2], in assay [10], in assay [3], in [4] and in assay [5] was “inactive” each time. Further, the Potency entry in [6], in assay [8] and in assay [7] was “inactive” each time.
`[Cl][Sb]([Cl])[Cl]`: the Potency entry in [1], in assay [2], in [9], in assay [5] and in [6] was “inactive” each time. For the same compound, the Potency in assay [4] is 5.45 µM (active).
As to `CC(C)[C@H](C(=O)O[C@H](C#N)c1cccc(Oc2ccccc2)c1)c1ccc(Cl)cc1`, the Potency result in assay [1], in assay [2], in assay [3], in [4], in assay [6] and in [7] was “inactive” throughout.
For the compound `CCC[CH2][Sn]([CH2]CCC)([CH2]CCC)[O]C(=O)c1ccccc1`, the Potency entry in assay [1] is “inactive”. For the same compound, the Potency in assay [2] is 2.73 µM (active); in assay [3], 0.49 µM (active); in [5], 0.273 µM (active); in [6] it was 1.38 µM (active); in [7] it was 0.616 µM (active).
Turning to `O=c1ssc(Cl)c1Cl`, the Potency entry in assay [1] and in [2] was “inactive” each time. In addition, the Potency in [3] was 38.9 µM (active); in assay [5], 24.3 µM (active); in assay [6], 49 µM (active); in assay [7] it was 49 µM (active).
In the case of `C=CC(=O)OCCCCOC(=O)C=C`, the Potency entry in assay [1] and in assay [2] was “inactive” in each case. Also, the Potency is 9.77 µM (active) in assay [9], 27.3 µM (active) in assay [4], 5.49 µM (active) in assay [6] and 49 µM (active) in [7].
As for `CC(C)Oc1cccc(NC(=O)c2ccccc2C(F)(F)F)c1`, in [1], the Potency was 9.97 µM (active). For the same compound, the Potency entry in [2], in [9] and in assay [8] was “inactive” each time.
For the compound `Nc1ccccc1C(=O)OC/C=C/c1ccccc1`, the Potency in assay [1] is 61.3 µM (active); in assay [5], 68.7 µM (active); in assay [6], 34.8 µM (active); in assay [7] it was 39 µM (active). Further, the Potency entry in assay [2] and in assay [9] was “inactive” in each case.
`CC(C)[C@H](C(=O)OC(C#N)c1cccc(Oc2ccccc2)c1)c1ccc(OC(F)F)cc1` (stereo partly drawn): the Potency result in assay [1], in assay [2], in [10], in assay [3], in assay [4] and in assay [5] was “inactive” each time. Moreover, the Potency result in assay [6] and in [7] was “inactive” throughout.
As to `c1ccc(OCC2CO2)cc1` (stereo not drawn), the Potency result in [1], in [2], in assay [3], in [4], in [5] and in assay [6] was “inactive” each time.
As for `CC(C)OC(=O)C(O)(c1ccc(Cl)cc1)c1ccc(Cl)cc1`, the Potency entry in assay [1], in [2], in assay [9], in assay [4], in assay [5] and in assay [6] was “inactive” throughout. In addition, the Potency result in assay [8] and in assay [7] was “inactive” each time.
On to `Cc1cc(SCc2sc(-c3ccc(C(F)(F)F)c(F)c3)nc2C)ccc1OCC(=O)O`, for which the Potency entry in assay [1] and in assay [2] was “inactive” each time. Moreover, the Potency was 2.45 µM (active) in assay [9], 49 µM (active) in assay [3] and 38.9 µM (active) in assay [7].
Turning to `Oc1c(Cl)c(Cl)cc(Cl)c1Cl`, the Potency result in [1], in assay [2], in [3] and in [6] was “inactive” each time. Besides, the Potency in assay [10] is 3.78 µM (active).
As for `CCCN(CC)CC1COC2(CCC(C(C)(C)C)CC2)O1` (stereo not drawn), the Potency result in assay [1], in assay [2], in assay [3], in [5], in [6] and in [8] was “inactive” in each case. Also, in assay [7], the Potency entry was “inactive”.
On to `ClC1=C(Cl)[C@]2(Cl)[C@H]3[C@H]([C@H]4C=C[C@H]3C4)[C@@]1(Cl)C2(Cl)Cl`, for which the Potency result in assay [1], in assay [2], in [9], in assay [5], in assay [6] and in [8] was “inactive” throughout. Besides, in assay [7], the Potency result was “inactive”.
Consider `C[C@@H]1O[C@@H](O[C@@H]2C=C3CC[C@@H]4[C@H](CC[C@]5(C)[C@@H](c6ccc(=O)oc6)CC[C@]45O)[C@@]3(C)CC2)[C@H](O)[C@H](O)[C@H]1O`, for which the Potency result in assay [1] and in assay [2] was “inactive” in each case. The Potency was 0.0119 µM (active) in assay [3], 0.0211 µM (active) in assay [5], 0.006 µM (active) in assay [6] and 0.0188 µM (active) in assay [7].
